According to PubChem BioAssay AID1159580 (chemical genetic matrix, 2015):
“And” between values parts separate entries of the source, which are not always exact repeats. Identical values can stand only once. In all, about 5,500 compounds went through this assay and about 2,000 (36%) were called active. Another 18% or so got no clear call; they are omitted. Rule as the data show it: active = normalized growth mostly below about 0.91 (no sharp cut-off); inconclusive = no clear call, values can overlap the other calls; inactive = mostly above about 0.92. The list shows a part of the results.

Experiment: chemical genetic growth profiling, strain panel (AID 1159580);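 also: tested at 20 µM; growth read once vehicle control cultures reached saturation at 30 °C; 1 = growth at the plate median or of vehicle wells; lower values mean less growth of the strain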
Conditions: S. cerevisiae deletion strains, growth OD

Measured: normalized growth

CC1(C)C2CC[C@]3(C)C(C(=O)C=C4[C@@H]5C[C@@](C)(C(=O)O)CC[C@]5(C)CC[C@]43C)[C@@]2(C)CC[C@@H]1OC(=O)CCC(=O)O (stereo partly drawn)
inactive: locus YAL021C, strain ccr4, stronger effect = lower value 0.968 | locus YAL026C, strain drs2, stronger effect = lower value 0.981 | locus YAL030W, strain snc1, stronger effect = lower value 1 | locus YBL061C, strain skt5, stronger effect = lower value 0.99 | locus YBR009C, strain hhf1, stronger effect = lower value 1 | locus YBR021W, strain FUR4, stronger effect = lower value 0.981 | locus YBR023C, strain chs3, stronger effect = lower value 0.983 | locus YBR171W, strain sec66, stronger effect = lower value 0.975 | locus YBR229C, strain ROT2, stronger effect = lower value 1 | locus YBR231C, strain swc5, stronger effect = lower value 0.996 | locus YBR279W, strain paf1, stronger effect = lower value 0.976 | locus YCL011C, strain gbp2, stronger effect = lower value 0.963 | locus YCL016C, strain dcc1, stronger effect = lower value 0.979 | locus YCL029C, strain bik1, stronger effect = lower value 0.973 | locus YCL069W, strain vba3, stronger effect = lower value 1.02 | locus YCR088W, strain abp1, stronger effect = lower value 0.985 | locus YDL005C, strain med2, stronger effect = lower value 0.994 | locus YDL035C, strain GPR1, stronger effect = lower value 0.968 | locus YDL040C, strain nat1, stronger effect = lower value 0.988 | locus YDL074C, strain BRE1, stronger effect = lower value 1.02 | locus YDL101C, strain DUN1, stronger effect = lower value 1 | locus YDL134C, strain PPH21, stronger effect = lower value 0.966 | locus YDL185W, strain tfp1, stronger effect = lower value 0.958 | locus YDL192W, strain arf1, stronger effect = lower value 0.989 | locus YDR001C, strain nth1, stronger effect = lower value 0.983 | locus YDR069C, strain doa4, stronger effect = lower value 0.938 | locus YDR101C, strain arx1, stronger effect = lower value 0.994 | locus YDR137W, strain rgp1, stronger effect = lower value 0.911 | locus YDR159W, strain sac3, stronger effect = lower value 0.909 | locus YDR162C, strain NBP2, stronger effect = lower value 0.954 | locus YDR195W, strain ref2 1 | locus YDR297W, strain sur2, stronger effect = lower value 0.995 | locus YDR318W, strain mcm21, stronger effect = lower value 0.972 | locus YDR334W, strain swr1, stronger effect = lower value 0.991 | locus YDR335W, strain msn5, stronger effect = lower value 0.979 | locus YDR388W, stronger effect = lower value 1 | locus YDR392W, strain spt3, stronger effect = lower value 0.873 | locus YDR502C, strain sam2, stronger effect = lower value 0.99 | locus YEL003W, strain gim4, stronger effect = lower value 0.992 | locus YEL037C, strain rad23, stronger effect = lower value 0.986 | locus YEL061C, strain CIN8 (second series), stronger effect = lower value 0.988 | locus YEL061C, strain CIN8, stronger effect = lower value 0.999 | locus YER015W, strain faa2, stronger effect = lower value 0.989 | locus YER016W, strain bim1, stronger effect = lower value 0.975 | locus YER110C, stronger effect = lower value 0.982 | locus YER111C, strain swi4, stronger effect = lower value 0.968 | locus YER155C, strain BEM2 (second series), stronger effect = lower value 1.02 | locus YER155C, strain BEM2, stronger effect = lower value 1 | locus YER167W, strain BCK2, stronger effect = lower value 0.99 | locus YFR010W, strain ubp6, stronger effect = lower value 1.01 | locus YGL078C, strain dbp3, stronger effect = lower value 0.98 | locus YGL086W, strain mad1, stronger effect = lower value 0.999 | locus YGL167C, strain pmr1, stronger effect = lower value 0.987 | locus YGL173C, strain kem1, stronger effect = lower value 0.999 | locus YGL227W, strain vid30, stronger effect = lower value 0.982 | locus YGL240W, strain doc1, stronger effect = lower value 0.992 | locus YGL248W, strain PDE1, stronger effect = lower value 1.02 | locus YGL253W, strain hxk2, stronger effect = lower value 0.963 | locus YGR078C, strain PAC10, stronger effect = lower value 1.03 | locus YGR135W, strain pre9, stronger effect = lower value 0.96 | locus YGR229C, strain SMI1, stronger effect = lower value 0.999 | locus YGR252W, strain gcn5, stronger effect = lower value 1.04 | locus YHR013C, strain ard1, stronger effect = lower value 0.995 | locus YHR027C, strain rpn1, stronger effect = lower value 1 | locus YHR030C, strain SLT2, stronger effect = lower value 0.984 and 1.06 | locus YHR079C, strain IRE1 (second series), stronger effect = lower value 0.979 | locus YHR079C, strain IRE1, stronger effect = lower value 1.08 | locus YHR094C, strain hxt1, stronger effect = lower value 0.987 | locus YHR129C, strain ARP1, stronger effect = lower value 0.991 | locus YHR142W, strain chs7, stronger effect = lower value 0.955 | locus YHR200W, strain rpn10, stronger effect = lower value 0.958 | locus YIL066C, strain RNR3, stronger effect = lower value 0.983 | locus YIL073C, strain SPO22, stronger effect = lower value 0.91 | locus YIL125W, strain kgd1, stronger effect = lower value 1 | locus YIR030C, strain dcg1, stronger effect = lower value 0.98 | locus YJL092W, strain hpr5, stronger effect = lower value 1 | locus YJL095W, strain BCK1 (second series), stronger effect = lower value 1 | locus YJL095W, strain BCK1, stronger effect = lower value 1.03 | locus YJL115W, strain asf1, stronger effect = lower value 0.983 | locus YJL129C, strain trk1, stronger effect = lower value 0.936 | locus YJL134W, strain LCB3, stronger effect = lower value 0.99 | locus YJL154C, strain vps35, stronger effect = lower value 0.987 | locus YJL164C, strain tpk1, stronger effect = lower value 0.982 | locus YJL166W, strain qcr8, stronger effect = lower value 0.999 | locus YJL168C, strain set2, stronger effect = lower value 0.997 | locus YJL187C, strain SWE1 (second series), stronger effect = lower value 1.02 | locus YJR043C, strain POL32, stronger effect = lower value 1.01 | locus YJR066W, strain TOR1, stronger effect = lower value 1.01
